# Test results taken from the supplement of paper PMC8728848.
# This is one part of a sample in which the strongest signals are shown more often than they occur.
# Experiments:
# Assay in all cases: glycan array binding signal (z-score within array); higher = stronger binding
# Conditions in all cases: glycan notation: IUPAC condensed, linker removed
# [1] = target: Fuc(a1-2)Gal6S(b1-3)GlcNAc6S
# In short: (§1)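 The Consortium for Functional Glycomics database supplied 3228 glycan arrays, of which those lacking an available protein sequence were dropped. The binding signal, a within-array Z-score, was averaged across arrays of the same protein sequence and across linkers. Negative scores can be read as non-binding.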
# [2] = target: Fuc(a1-2)[Gal(a1-3)]Gal(b1-3)GlcNAc(b1-2)Man(a1-3)[Fuc(a1-2)[Gal(a1-3)]Gal(b1-3)GlcNAc(b1-2)Man(a1-6)]Man(b1-4)GlcNAc(b1-4)[Fuc(a1-6)]GlcNAc
# In short: as §1
# [3] = target: Fuc(a1-2)[GalNAc(a1-3)]Gal(b1-4)[Fuc(a1-3)]GlcNAc(b1-3)GalNAc
# In short: as §1
# [4] = target: Fuc(a1-3)[Gal(b1-4)]GlcNAc
# In short: as §1
# [5] = target: Fuc(a1-3)[Gal(b1-4)]GlcNAc(b1-3)Gal(b1-4)[Fuc(a1-3)]GlcNAc
# In short: as §1
# [6] = target: Fuc(a1-3)[Gal(b1-4)]GlcNAc(b1-3)Gal(b1-4)[Fuc(a1-3)]GlcNAc(b1-3)Gal(b1-4)[Fuc(a1-3)]GlcNAc
# In short: as §1
# [7] = target: Gal(a1-4)Gal(b1-4)GlcNAc(b1-2)Man(a1-3)[Gal(a1-4)Gal(b1-4)GlcNAc(b1-2)Man(a1-6)]Man(b1-4)GlcNAc(b1-4)GlcNAc
# In short: as §1
# [8] = target: Gal(b1-2)Gal
# In short: as §1
# [9] = target: Gal(b1-3)[Fuc(a1-4)]GlcNAc(b1-6)GalNAc
# In short: as §1
# [10] = target: Gal(b1-3)[Neu5Ac(a2-6)]GalNAc
# In short: as §1
# [11] = target: Gal(b1-4)GlcNAc(b1-2)Man(a1-3)[Gal(b1-4)GlcNAc(b1-2)Man(a1-6)]Man(b1-4)GlcNAc(b1-4)[Fuc(a1-6)]GlcNAc
# In short: as §1
# [12] = target: Gal(b1-4)GlcNAc(b1-2)Man(a1-6)[Man(a1-3)]Man(b1-4)GlcNAc(b1-4)GlcNAc
# In short: as §1
# [13] = target: Gal(b1-4)GlcNAc(b1-3)Gal(b1-4)GlcNAc
# In short: as §1
# [14] = target: Gal(b1-4)GlcNAc(b1-3)Gal(b1-4)GlcNAc(b1-3)Gal(b1-4)GlcNAc(b1-3)Gal(b1-4)GlcNAc(b1-3)Gal(b1-4)GlcNAc(b1-2)Man(a1-3)[Gal(b1-4)GlcNAc(b1-3)Gal(b1-4)GlcNAc(b1-3)Gal(b1-4)GlcNAc(b1-3)Gal(b1-4)GlcNAc(b1-3)Gal(b1-4)GlcNAc(b1-2)Man(a1-6)]Man(b1-4)GlcNAc(b1-4)GlcNAc
# In short: as §1
# [15] = target: Gal(b1-4)GlcNAc(b1-3)Gal(b1-4)GlcNAc(b1-3)Gal(b1-4)GlcNAc(b1-3)Gal(b1-4)GlcNAc(b1-3)Gal(b1-4)GlcNAc(b1-2)Man(a1-3)[Gal(b1-4)GlcNAc(b1-3)Gal(b1-4)GlcNAc(b1-3)Gal(b1-4)GlcNAc(b1-3)Gal(b1-4)GlcNAc(b1-3)Gal(b1-4)GlcNAc(b1-2)Man(a1-6)]Man(b1-4)GlcNAc(b1-4)[Fuc(a1-6)]GlcNAc
# In short: as §1
# [16] = target: Gal(b1-4)GlcNAc(b1-3)Gal(b1-4)GlcNAc(b1-3)Gal(b1-4)GlcNAc(b1-3)Gal(b1-4)GlcNAc(b1-3)Gal(b1-4)GlcNAc(b1-3)Gal(b1-4)GlcNAc(b1-2)Man(a1-3)[Gal(b1-4)GlcNAc(b1-3)Gal(b1-4)GlcNAc(b1-3)Gal(b1-4)GlcNAc(b1-3)Gal(b1-4)GlcNAc(b1-3)Gal(b1-4)GlcNAc(b1-3)Gal(b1-4)GlcNAc(b1-2)Man(a1-6)]Man(b1-4)GlcNAc(b1-4)GlcNAc
# In short: as §1
# [17] = target: Gal(b1-4)GlcNAc(b1-3)[GlcNAc(b1-6)]Gal(b1-4)GlcNAc
# In short: as §1
# [18] = target: Gal3S6S(b1-4)GlcNAc6S
# In short: as §1
# [19] = target: Gal4S6S(b1-4)GlcNAc
# In short: as §1
# [20] = target: Gal6S(b1-3)GlcNAc6S
# In short: as §1
# [21] = target: GalNAc(b1-4)GlcNAc6S
# In short: as §1
# [22] = target: GlcA(b1-3)Gal
# In short: as §1
# [23] = target: GlcNAc(b1-2)Man(a1-3)[GlcNAc(b1-4)][GlcNAc(b1-2)Man(a1-6)]Man(b1-4)GlcNAc(b1-4)GlcNAc
# In short: as §1
# [24] = target: GlcNAc(b1-3)Gal(b1-4)GlcNAc
# In short: as §1
# [25] = target: GlcNAc(b1-3)Gal(b1-4)GlcNAc(b1-3)Gal(b1-4)GlcNAc(b1-2)Man(a1-3)[GlcNAc(b1-3)Gal(b1-4)GlcNAc(b1-3)Gal(b1-4)GlcNAc(b1-2)Man(a1-6)]Man(b1-4)GlcNAc(b1-4)GlcNAc
# In short: as §1
# [26] = target: GlcNAc(b1-3)Gal(b1-4)GlcNAc(b1-3)Gal(b1-4)GlcNAc(b1-3)Gal(b1-4)GlcNAc(b1-2)[GlcNAc(b1-3)Gal(b1-4)GlcNAc(b1-3)Gal(b1-4)GlcNAc(b1-3)Gal(b1-4)GlcNAc(b1-6)]Man(a1-6)[GlcNAc(b1-3)Gal(b1-4)GlcNAc(b1-3)Gal(b1-4)GlcNAc(b1-3)Gal(b1-4)GlcNAc(b1-2)Man(a1-3)]Man(b1-4)GlcNAc(b1-4)[Fuc(a1-6)]GlcNAc
# In short: as §1
# [27] = target: GlcNAc(b1-3)Gal(b1-4)GlcNAc(b1-3)Gal(b1-4)GlcNAc(b1-3)Gal(b1-4)GlcNAc(b1-3)Gal(b1-4)GlcNAc(b1-2)Man(a1-3)[GlcNAc(b1-3)Gal(b1-4)GlcNAc(b1-3)Gal(b1-4)GlcNAc(b1-3)Gal(b1-4)GlcNAc(b1-3)Gal(b1-4)GlcNAc(b1-2)Man(a1-6)]Man(b1-4)GlcNAc(b1-4)[Fuc(a1-6)]GlcNAc
# In short: as §1
# [28] = target: Man(a1-2)Man(a1-6)[Man(a1-3)]Man(a1-6)[Man(a1-2)Man(a1-2)Man(a1-3)]Man(b1-4)GlcNAc(b1-4)GlcNAc
# In short: as §1
# [29] = target: Man(a1-3)[Man(a1-6)]Man
# In short: as §1
# [30] = target: Man(a1-3)[Man(a1-6)]Man(b1-4)GlcNAc(b1-4)GlcNAc
# In short: as §1
# [31] = target: Neu5Ac(a2-3)Gal(b1-3)GlcNAc(b1-2)[Neu5Ac(a2-3)Gal(b1-3)GlcNAc(b1-4)]Man(a1-6)[Neu5Ac(a2-3)Gal(b1-3)GlcNAc(b1-2)Man(a1-3)]Man(b1-4)GlcNAc(b1-4)GlcNAc
# In short: as §1
# [32] = target: Neu5Ac(a2-3)Gal(b1-3)[Neu5Ac(a2-6)]GalNAc
# In short: as §1
# [33] = target: Neu5Ac(a2-3)Gal(b1-4)GlcNAc(b1-3)Gal
# In short: as §1
# [34] = target: Neu5Ac(a2-3)Gal6S(b1-4)GlcNAc
# In short: as §1
# [35] = target: Neu5Ac(a2-6)Gal(b1-4)GlcNAc(b1-3)Gal(b1-4)GlcNAc(b1-2)Man(a1-3)[Neu5Ac(a2-6)Gal(b1-4)GlcNAc(b1-3)Gal(b1-4)GlcNAc(b1-2)Man(a1-6)]GalNAc
# In short: as §1
# [36] = target: Neu5Ac(a2-6)Gal(b1-4)GlcNAc6S
# In short: as §1
# [37] = target: Neu5Gc(a2-3)Gal(b1-4)GlcNAc(b1-3)Gal(b1-4)GlcNAc(b1-2)Man(a1-3)[Neu5Gc(a2-3)Gal(b1-4)GlcNAc(b1-3)Gal(b1-4)GlcNAc(b1-2)Man(a1-6)]Man(b1-4)GlcNAc(b1-4)GlcNAc
# In short: as §1
# [38] = target: Neu5Gc(b2-6)Gal(b1-4)GlcNAc
# In short: as §1
binder,measurement,setting,value
MUB70 (Lactobacillus reuteri) (protein) CVHVQYIDGETDQMLRQDDLDGYTDETIPYSTAEGIKKFEGDGYELFKDNFPAGEKFDNDDTNDQFYTVIF,glycan array binding signal (z-score),[1],2.39
same,glycan array binding signal (z-score),[2],-0.317
same,glycan array binding signal (z-score),[3],-0.274
same,glycan array binding signal (z-score),[4],-0.273
same,glycan array binding signal (z-score),[5],-0.143
same,glycan array binding signal (z-score),[6],-0.805
same,glycan array binding signal (z-score),[7],0.445
same,glycan array binding signal (z-score),[8],2.16
same,glycan array binding signal (z-score),[9],-0.459
same,glycan array binding signal (z-score),[10],0.618
same,glycan array binding signal (z-score),[11],-0.056
same,glycan array binding signal (z-score),[12],0.734
same,glycan array binding signal (z-score),[13],-0.399
same,glycan array binding signal (z-score),[14],0.479
same,glycan array binding signal (z-score),[15],2.07
same,glycan array binding signal (z-score),[16],2.37
same,glycan array binding signal (z-score),[17],-0.071
same,glycan array binding signal (z-score),[18],3.78
same,glycan array binding signal (z-score),[19],1.99
same,glycan array binding signal (z-score),[20],4.49
same,glycan array binding signal (z-score),[21],0.276
same,glycan array binding signal (z-score),[22],-0.592
same,glycan array binding signal (z-score),[23],0.036
same,glycan array binding signal (z-score),[24],-0.453
same,glycan array binding signal (z-score),[25],2.17
same,glycan array binding signal (z-score),[26],0.94
same,glycan array binding signal (z-score),[27],0.523
same,glycan array binding signal (z-score),[28],0.042
same,glycan array binding signal (z-score),[29],-0.052
same,glycan array binding signal (z-score),[30],-0.322
same,glycan array binding signal (z-score),[31],6.11
same,glycan array binding signal (z-score),[32],1.18
same,glycan array binding signal (z-score),[33],0.155
same,glycan array binding signal (z-score),[34],-0.909
same,glycan array binding signal (z-score),[35],0.348
same,glycan array binding signal (z-score),[36],2.67
same,glycan array binding signal (z-score),[37],1.95
same,glycan array binding signal (z-score),[38],0.109
